According to PubChem BioAssay AID493194 (Broad Institute, 2011):
Measured potencies and affinities stand elsewhere. Records with an inconclusive call do not appear.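 How the source made its calls: active means a valid curve of falling signal whose half-effect concentration is at most ten times the top tested dose; inconclusive means flat curve at 30 to 70% inhibition, or poor fit; inactive means signal rise, flat within 30%, or potency beyond limit.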

biological target: Scavenger receptor class B member 1 (Mus musculus) (UniProt Q61009); test: mouse SR-BI DiI-HDL uptake blockers – ldlA[mSR-BI] cells, fluorescence, cherry pick, dose response (AID 493194); conditions: CHO ldlA[mSR-BI] DiI-HDL uptake fluorescence, 3 h; series mostly up to 35 µM; activity change, negative = inhibition: at the top concentration;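 further: CHO cells lacking LDL receptor and overexpressing mouse SR-BI; cellular uptake of fluorescently labeled HDL measured as cell fluorescence; 0% = median of neutral control wells and -100% = median of positive control wells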
Sequence (Q61009 whole entry, looked up): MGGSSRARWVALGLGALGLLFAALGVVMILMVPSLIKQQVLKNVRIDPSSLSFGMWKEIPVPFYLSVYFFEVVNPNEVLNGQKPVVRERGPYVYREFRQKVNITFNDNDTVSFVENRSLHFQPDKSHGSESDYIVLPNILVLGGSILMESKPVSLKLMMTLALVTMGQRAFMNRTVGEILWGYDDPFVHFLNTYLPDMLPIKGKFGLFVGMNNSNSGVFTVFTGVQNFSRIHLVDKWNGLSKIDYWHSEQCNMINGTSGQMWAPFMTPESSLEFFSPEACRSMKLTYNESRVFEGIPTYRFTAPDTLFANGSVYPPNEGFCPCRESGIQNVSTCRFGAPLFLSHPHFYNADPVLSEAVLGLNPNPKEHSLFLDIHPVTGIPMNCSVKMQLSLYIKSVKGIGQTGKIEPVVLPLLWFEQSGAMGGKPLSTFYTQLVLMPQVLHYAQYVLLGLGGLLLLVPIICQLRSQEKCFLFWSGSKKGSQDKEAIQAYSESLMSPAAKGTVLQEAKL

Activity change, negative = inhibition, inactive:
COc1ccc(N2CC(C(=O)N3CCN(S(=O)(=O)c4ccc(F)c(F)c4)CC3)CC2=O)c(OC)c1 (stereo unspecified) 20.3%, COc1cc(/C=C/C(=O)OCC(=O)c2ccc[nH]2)cc(OC)c1OC -21.2%, CS(=O)(=O)N1CCc2cc(-c3csc(NC(=O)Cc4ccccc4)n3)ccc21 13%, Cc1nn(Cc2c(Cl)cccc2Cl)c(C)c1NC(=O)CCCn1nc([N+](=O)[O-])c(Cl)c1C -20.3%, CCCCC(=O)Nc1nc(C)c(-c2csc(Nc3ccc(Cl)cc3)n2)s1 4.32%, Cc1ccc(C(=O)COc2cc(O)c3c(=O)cc(-c4ccccc4)oc3c2)cc1 5.32%, COc1ccc(OCCSc2nnc(-c3cccnc3)n2N)cc1 -6.66%, CCOc1ccc(OCCSc2nc3ccccc3n2CC(=O)O)cc1 51.5%, CC(=O)c1ccc(N2CCN(C(=O)c3cc(-c4cccnc4)nc4ccc(Br)cc34)CC2)cc1 3.24%, COc1ccc([C@H]2/C=C\CN(S(=O)(=O)c3ccc(C)cc3)[C@@H](C)C(=O)N2Cc2ccc(F)cc2)cc1 0.303%, CNc1nc(-c2ccc3c(c2)CCN3C(=O)c2ccccc2F)c(C)s1 -4.41%, Cc1ccc(OCC(=O)NNC(=O)C2CCN(c3ncnc4sc(C)c(C)c34)CC2)cc1 -32.4%, Cc1ccsc1-c1nc(-c2ccccc2)c(-c2ccccc2)[nH]1 -8.96%, Cc1ccc(S(=O)(=O)NCc2ccc(C(=O)NCCc3ccc(S(N)(=O)=O)cc3)cc2)cc1 -30.5%, O=S(=O)(c1ccccc1)c1cnc(-c2ccccc2)nc1N1CCCCC1 -21.5%, CCCC(=O)Nc1ccc(Cl)c(NC(=O)c2ccc(Br)o2)c1 -19.4%, CCc1cc(CNC(=O)C2CCC(=O)N(CCc3cccc(F)c3)C2)on1 (stereo unspecified) 22.5%, CCCn1c(=O)[nH]c(=O)c2c1nc(-c1ccc(OC(F)(F)C(F)C(F)(F)F)cc1)n2CCOC (stereo unspecified) -12%, CC1CN(c2oc(COc3ccc(Cl)cc3Cl)nc2C#N)CC(C)O1 (stereo unspecified) -20.2%, O=C(Nc1cccc(NC(=O)c2ccccc2[N+](=O)[O-])c1)c1ccccc1Cl -0.244%, Cc1cc(C(=O)COC(=O)c2ccc(Cl)c(S(N)(=O)=O)c2)c(C)n1C1CC1 -28.6%
